Compound activity (PubChem)
FBPA coupling cs = coupling enzyme interference in Giardia aldolase counter-screen; coupling enzyme system counterscreen, AmpLite Red fluorescence; activity change, negative = inhibition, % at 58.2 µM, hits read low; hit rate 0.67% among 290,000; AID 2472; in the data active = activity change below about -30%
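Fluorescence at 525 nm excitation and 598 nm emission measured inhibition of the coupled detection system without aldolase. Compounds (at 57.5 uM final) were preincubated 10 min at room temperature with coupling enzyme reagent before a 20 min substrate/AmpLite Red step.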
Tau fluor cs = counter-screen for tau fibril formation inhibitors | tau K18 P301L Alexa594 fluorescence, heparin fibrillization | Potency, µM (doses to about 57.7 µM) | hit rate 0.93% among 280,000 | AID 1463; note: nearly all actives have a fitted effect of over 55% in size
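Human K18 P301L tau (15 uM unlabeled plus 0.24 uM Alexa 594-labeled, final) in 100 mM sodium acetate pH 7 was mixed with compound and 20 uM heparin and incubated 6 hr at 37 C.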
G9a inh = G9a (human) methyltransferase inhibition. AID 504332. Potency, µM (doses to about 102 µM), usual class: inhibitors. hit rate 8.8% among 350,000. G9a H3K9 monomethylation, AlphaScreen, 2 h; note: nearly all actives have a fitted effect of over 75% in size
Target sequence (Q96KQ7 913-1193 limits assumed): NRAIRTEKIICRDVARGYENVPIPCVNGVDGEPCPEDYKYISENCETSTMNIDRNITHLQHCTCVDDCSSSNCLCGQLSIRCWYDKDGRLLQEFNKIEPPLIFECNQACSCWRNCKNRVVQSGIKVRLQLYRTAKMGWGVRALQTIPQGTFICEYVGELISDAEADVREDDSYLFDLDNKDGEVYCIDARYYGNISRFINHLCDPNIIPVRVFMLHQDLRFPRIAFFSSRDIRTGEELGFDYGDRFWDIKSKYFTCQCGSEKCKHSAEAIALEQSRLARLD
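AlphaScreen read-out: biotin-H3K9 peptide (500 nM) methylation by 20 nM enzyme with 20 uM SAM, 2 h at room temperature after 15 min compound preincubation; anti-monomethyl H3K9 antibody plus donor/acceptor beads, 10 min dark.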
Sfp inh = Sfp phosphopantetheinyl transferase inhibition; Q9F4F7; Biochemical Sfp PPTase activity, qHTS; Potency, µM, usual class: inhibitors; hit rate 3.5% among 310,000; AID 1490;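 note: the enzyme is Sfp with the accession as filed and its product quenches rhodamine fluorescence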
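Fluorescence-quenching assay with 15 nM Sfp, 5 uM rhodamine-CoA and 12.5 uM BHQ-2-labelled ybbR peptide in pH 7.6 Hepes/MgCl2 buffer. Enzyme was pre-incubated with compound for 15 min at room temperature. Rate was taken from the 30-min fluorescence change (525/598 nm).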
Tau ThT inhib = inhibitors of human tau fibril formation, thioflavin T binding; recombinant tau K18 P301L (four-repeat tau fragment), heparin-induced fibrillization, ThT fluorescence; Potency, µM (highest dose often 57.4 µM), usual class: inhibitors; hit rate 2.1% among 270,000; note: nearly all actives have a fitted effect of over 55% in size
Target sequence (P10636 561-689 P618L limits assumed): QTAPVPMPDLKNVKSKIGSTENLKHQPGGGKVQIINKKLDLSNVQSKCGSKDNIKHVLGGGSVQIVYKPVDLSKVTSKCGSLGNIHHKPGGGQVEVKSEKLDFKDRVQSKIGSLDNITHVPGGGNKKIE
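Aggregation was driven by heparin (20 uM final) acting on recombinant tau […] bearing P301L in 100 mM sodium acetate pH 7; fibrils were detected with Thioflavin T.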
Tau FP inhib = tau fibrillization inhibition (FP) | P10636 | K18 P301L tau heparin fibrillization, Alexa594 FP, 6 h | Potency, µM (series often up to 57.7 µM), actives largely listed as inhibitors | hit rate 0.39% among 280,000 | AID 1468; note: nearly all actives have a fitted effect of over 55% in size
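Quantitative HTS format: compounds meet 15 uM recombinant K18 P301L tau and Alexa 594-tau tracer in 100 mM sodium acetate pH 7; 20 uM heparin triggers fibrillization at 37 C over 6 hr; FP gives the signal.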
Large screens that a line does not name were inactive; ! = not active in a repeat; [ ] = remark or other dose. An excerpt weighted towards active compounds, which were near 11% of everything screened. Unless noted, calls come from the whole dose curve; as a rule, active = well fitted curve in the direction sought with a large enough effect; inconclusive = small, poorly fitted or top-dose-only effect, or another doubt; inactive = no such curve, though single readings can be large; an effect the other way counts as inactive or inconclusive.

CS(=O)(=O)Nc1cccc(-c2nccc(-n3ccnc3)n2)c1	Sfp inh 56µM (no result: G9a inh)
O=C(CSc1nnc(SCc2ccccc2)s1)NNC(=S)Nc1ccccc1	G9a inh 2.2µM
O=C(N/N=C/c1c[nH]c2ccc(Br)cc12)c1ccc2c(c1)OCO2	Tau fluor cs 17.8µM[quencher], G9a inh inconclusive, Tau ThT inhib inconclusive, Tau FP inhib inconclusive
COC(=O)CCC(=O)OC1(C)C(=O)C=C2C=C(C3CC3)N(CCc3c[nH]c4ccccc34)C=C2C1=O (stereo unspecified)	FBPA coupling cs -40!, Tau ThT inhib inconclusive
CC(C)(C)CC(=O)Nc1cccc(-c2cn3cccnc3n2)c1	none
CC(C)n1cc(C(N)=S)c(=O)n(Cc2ccccc2)c1=O	G9a inh 50µM (no result: Tau fluor cs, Tau ThT inhib, Tau FP inhib)
CCN1C(=O)/C(=C/C2=Cc3ccccc3OC2C)SC1=S (stereo unspecified)	Tau fluor cs inconclusive, G9a inh inconclusive, Tau ThT inhib 13µM
O=C(CCC(=O)OCc1ccc([N+](=O)[O-])cc1Cl)Nc1ccccc1	none (no result: FBPA coupling cs, Tau fluor cs, G9a inh, Tau ThT inhib, Tau FP inhib)
CC(C)(C)OC(=O)NCCc1n[nH]c(=S)o1	Sfp inh 79µM (no result: G9a inh)
Cc1cccc(Nc2c([N+](=O)[O-])cc(C(=O)N3CC(=O)Nc4ccccc43)cc2[N+](=O)[O-])c1	Tau fluor cs inconclusive, G9a inh 11µM, Tau ThT inhib inconclusive
CCOc1ccc(CNC(=O)CN2C(=O)CSc3c2c(C)nn3-c2ccccc2)cc1	none (no result: FBPA coupling cs, Sfp inh)
Cc1cccc(-n2[nH]c3c4c(ccc3c2=O)C(=O)c2ccccc2C4=O)c1	Tau fluor cs inconclusive, G9a inh 14µM, Tau ThT inhib inconclusive
Cc1cc(=O)[nH]c(N/N=C/c2c[nH]c3ccccc23)n1	Tau fluor cs inconclusive, G9a inh inconclusive, Sfp inh 28µM, Tau ThT inhib inconclusive
COc1ccc(Nc2cc(C(=O)NCc3cccnc3)c3ccccc3n2)c(OC)c1	Tau fluor cs inconclusive, G9a inh 45µM, Tau ThT inhib inconclusive
COc1cccc(C2=CC(c3ccc(OC)c(OC)c3)NC(=S)N2)c1 (stereo unspecified)	Tau ThT inhib inconclusive, Tau FP inhib inconclusive (no result: G9a inh)
N#Cc1cc2cc3c(cc2nc1SCC(=O)N1CCCC1)OCCO3	G9a inh 28µM (no result: Tau fluor cs, Tau ThT inhib, Tau FP inhib)
Cc1cc2cc3c(cc2nc1SCC(=O)N1CCN(C(=O)c2ccco2)CC1)OCO3	G9a inh 50.1µM
Oc1c(C(c2ccccc2)N2CCN(Cc3ccccc3)CC2)sc2nc(-c3ccco3)nn12 (stereo unspecified)	G9a inh inconclusive (no result: FBPA coupling cs, Sfp inh)
COc1cccc(NC(=O)C2=C(C)C(=O)OC23CCN(C(C)=O)CC3)c1	none (no result: FBPA coupling cs, Sfp inh)
COc1cc(OC)c(C(=O)NCc2cccnc2)cc1OC	none
CCOC(=O)C1CCCN(c2ccc(NC(=O)c3snc4c(=O)[nH]cnc34)cc2)C1 (stereo unspecified)	Tau ThT inhib 2.82µM
CCN1CCN(CCNC(=O)c2ccc(/C=C3\Sc4ccccc4N(Cc4ccccc4F)C3=O)cc2)CC1	G9a inh 50µM, Sfp inh 79µM, Tau ThT inhib inconclusive
c1coc(CN(Cc2ccco2)c2ncnc3c2oc2ccccc23)c1	G9a inh 14µM, Sfp inh 28µM, Tau ThT inhib inconclusive
CCc1cccc(NC(=O)C(Cc2ccccc2)n2cccc2)c1 (stereo unspecified)	Tau fluor cs inconclusive (no result: FBPA coupling cs, Sfp inh)
O=C(c1ccncc1)N1CCC[C@@]2(CCN(Cc3ccccc3)C2)C1	none (no result: Tau fluor cs, Tau ThT inhib, Tau FP inhib)
Cc1ccc(NC(=O)CSc2nc(=O)n(Cc3ccco3)c3c2CCC3)cc1F	none (no result: FBPA coupling cs, Sfp inh)
FC(F)(F)c1cccc(NCc2cn3cccnc3n2)c1	FBPA coupling cs -52, G9a inh inconclusive
CCOc1ccc(CNC(=O)c2ccccc2NC(=O)c2nsc3ccccc23)cc1	Tau FP inhib inconclusive (no result: FBPA coupling cs, Sfp inh)
CN(C)S(=O)(=O)c1cc(C(=O)OCCn2cnc3c2c(=O)n(C)c(=O)n3C)ccc1Cl	none
Cc1cc(C)c2sc(N(Cc3cccnc3)C(=O)CCS(=O)(=O)c3ccccc3)nc2c1	none (no result: FBPA coupling cs, Sfp inh)
O=C(NNS(=O)(=O)c1ccccc1[N+](=O)[O-])c1ccccc1Cl	none
Nc1c(C(=O)Nc2ccccc2)c2nc3ccccc3nc2n1-c1ccc(O)cc1	Tau fluor cs 14.1µM[quencher], Tau ThT inhib inconclusive, Tau FP inhib inconclusive
Cc1ccc(NC(=O)/C(=C\c2ccco2)NC(=O)c2ccco2)cc1	G9a inh 28µM (no result: Tau fluor cs, Tau ThT inhib, Tau FP inhib)
CC(C)CCN1C(=O)c2ccc(C(=O)NCc3ccccn3)cc2C1=O	none (no result: FBPA coupling cs, Tau fluor cs, Sfp inh, Tau ThT inhib, Tau FP inhib)
COc1ccccc1CNC(=O)c1ccc2c(=O)n(CCCN3CCCC3=O)c(=S)[nH]c2c1	Tau FP inhib inconclusive
NC1=NC(=O)/C(=C/c2cccs2)S1	none (no result: FBPA coupling cs)
C=C(C)n1c(=O)n(Cc2ccccc2C)c2ccccc21	none (no result: Tau fluor cs, Tau ThT inhib, Tau FP inhib)
CC(C)(Cc1ccc(O)cc1)NC(=O)SCc1ccccc1	none (no result: Tau fluor cs, G9a inh, Tau ThT inhib, Tau FP inhib)
CC(=O)c1ccc(N2CCN(S(=O)(=O)c3cc(-c4onc(C)c4C)ccc3C)CC2)cc1	none (no result: FBPA coupling cs, Sfp inh)
C=CCN1C=C2C(=O)C(C)(OC(=O)CCC(=O)OC)C(=O)C=C2C=C1C1CC1 (stereo unspecified)	FBPA coupling cs -41, Tau ThT inhib inconclusive
CC(CCN1CCOCC1)c1ccccc1 (stereo unspecified)	G9a inh 11µM (no result: Tau fluor cs, Tau ThT inhib, Tau FP inhib)
CCOc1ccc(-n2c(SCc3nc(-c4ccc(C)cc4)no3)nnc2-c2ccncc2)cc1	G9a inh 79µM, Tau ThT inhib inconclusive
CCOc1ccc(C(=O)CSCCC(=O)O)cc1	G9a inh 32µM, Sfp inh 25µM, Tau ThT inhib inconclusive
CCC(C)(C)n1nnnc1C(c1ccc(O)cc1)N1CCc2ccccc2C1 (stereo unspecified)	G9a inh 2.5µM, Sfp inh 14µM, Tau ThT inhib inconclusive
Cc1ccc(S(=O)(=O)N2CCN(Cc3ccccc3Cl)CC2)cc1	G9a inh 1.3µM (no result: FBPA coupling cs, Sfp inh)
CCOC(=O)N1CCC(n2c(SCC(=O)N3CCC(C)CC3)nc3ccccc3c2=O)CC1	Sfp inh 79µM, Tau ThT inhib inconclusive
COC(=O)CCC(=O)OC1(C)C(=O)C2=CN(c3ccccc3)C(c3ccc(OC)cc3)=CC2=C(Br)C1=O (stereo unspecified)	Tau ThT inhib inconclusive (no result: G9a inh)
O=C(O)CC1c2ccccc2C=Cc2ccccc21	none (no result: FBPA coupling cs, Tau fluor cs, Sfp inh, Tau ThT inhib, Tau FP inhib)
COCCn1nnnc1C(c1ccc(O)c(OC)c1)N1CCc2ccccc2C1 (stereo unspecified)	G9a inh inconclusive, Sfp inh 14µM, Tau ThT inhib inconclusive
CCCCOP(=O)(OCCCC)C1(NS(=O)(=O)c2ccccc2)C=CC(=O)c2ccccc21 (stereo unspecified)	G9a inh 1.8µM
COc1ccc(OC)c(Nc2c3ccccc3nc3ccccc23)c1	none (no result: Tau fluor cs, Tau ThT inhib, Tau FP inhib)
Cc1cc(C)cc(-n2c(C)cc(/C=N/NC(=O)CSc3ncccn3)c2C)c1	G9a inh 79µM, Tau ThT inhib inconclusive
COC(=O)NNC(=S)Nc1ccc(Br)cc1	G9a inh 50µM
CCn1c2c(c(C)cc1=O)C(=O)CC(C)(C)C2	none
Cc1cc(C)nc(N/N=C/c2ccccc2OCC(=O)O)n1	Sfp inh 6.3µM (no result: Tau fluor cs, Tau ThT inhib, Tau FP inhib)
